Data from the supplement of paper PMC7366291.
Where a name gives a salt, the structure may show the parent alone. ± gives the standard deviation of the averaged measurements.

Tested on: Danio rerio Tg(wt1b:EGFP) embryo, pronephros
Experiment: pronephric angle neck segment to proximal convoluted tubule (mean of left and right), fold change vs DMSO control; higher = larger pronephric angle
Settings: 25 µM; exposure: 24-48 hpf
In short: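 Every feature is expressed as a fold change relative to the averaged DMSO-treated embryos of the same day. The exposure ran from 24 to 48 hpf at 28.5°C, with dechorionated Tg(wt1b:EGFP) zebrafish embryos in HEPES-buffered E3 containing 0.003% PTU, 0.5% DMSO and 25 μM compound. Dorsal pronephros images taken in agarose-filled 96-well plates were reduced to maximum projections, on which 16 reference points were set by hand in Fiji for a macro to compute distances and angles. Values more than 2 SD from the feature mean were not used.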

| Structure (SMILES) | pronephric angle neck segment |
| --- | --- |
| CC(Oc1c(Cl)cccc1Cl)C1=NCCN1 (stereo not given) [Lofexidine] | 0.96 ± 0.028 |
| CCC(=O)[C@@]1(C)[C@H](C)C[C@H]2[C@@H]3CCC4=CC(=O)C=C[C@]4(C)[C@H]3[C@@H](O)C[C@@]21C [Rimexolone] | 0.965 ± 0.031 |
| CC(=O)Oc1cc(C(F)(F)F)ccc1C(=O)O [Triflusal] | 1.02 ± 0.031 |
| COC(=O)[C@@H]1[C@H]2C[C@H]3c4[nH]c5ccccc5c4CCN3C[C@@H]2CC[C@@H]1O [Yohimbine hydrochloride] | 0.985 ± 0.082 |
| COc1cc([S+](C)[O-])ccc1-c1nc2cccnc2[nH]1 (stereo not given) [Sulmazole] | 0.9818 ± 0.0097 |
| N=C(N)N/N=C/c1c(Cl)cccc1Cl [Guanabenz acetate] | 0.9461 ± 0.00069 |
| CC1CC(OC(=O)c2ccccc2O)CC(C)(C)C1 (stereo not given) [Homosalate] | 1.15 ± 0.044 |
| CCC(=O)O[C@@H](O[P@](=O)(CCCCc1ccccc1)CC(=O)N1C[C@H](C2CCCCC2)C[C@H]1C(=O)O)C(C)C [Fosinopril] | 1.03 ± 0.013 |
| Nc1nc(NC2CC2)c2ncn([C@H]3C=C[C@@H](CO)C3)c2n1 [Abacavir Sulfate] | 1.04 ± 0.034 |
| CC(C)(C#N)c1cc(Cn2cncn2)cc(C(C)(C)C#N)c1 [Anastrozole] | 1.04 ± 0.062 |
| CCCc1cc(C(N)=S)ccn1 [Prothionamide] | 1.007 ± 0.0083 |
| CCn1cc(C(=O)O)c(=O)c2cnc(N3CCNCC3)nc21 [Pipemidic acid] | 0.9737 ± 0.0064 |
| CC[C@H]1OC(=O)[C@H](C)[C@@H](O[C@H]2C[C@@](C)(OC)[C@@H](O)[C@H](C)O2)[C@H](C)[C@@H](O[C@@H]2O[C@H](C)C[C@H](N(C)C)[C@H]2O)[C@](C)(O)C[C@@H](C)C(=O)[C@H](C)[C@@H](O)[C@]1(C)O [Erythromycin] | 0.9494 ± 0.0015 |
| C[C@H](CCC(=O)O)[C@H]1CC[C@H]2[C@@H]3[C@H](O)C[C@@H]4C[C@H](O)CC[C@]4(C)[C@H]3CC[C@]12C [Chenodiol] | 1.04 ± 0.13 |
| Nc1nc(=O)c2nc(CNc3ccc(C(=O)N[C@@H](CCC(=O)O)C(=O)O)cc3)cnc2[nH]1 [Folic acid] | 1.04 ± 0.014 |
| C[C@H](Cc1cc2c(c(C(N)=O)c1)N(CCCO)CC2)NCCOc1ccccc1OCC(F)(F)F [Silodosin] | 0.992 ± 0.028 |
| COCCCOc1ccnc(C[S+]([O-])c2nc3ccccc3[nH]2)c1C (stereo not given) [Rabeprazole Sodium salt] | 1.11 ± 0.019 |
| CC(C)NCC(O)c1ccc2ccccc2c1 (stereo not given) [Pronethalol hydrochloride] | 1.03 ± 0.06 |
| CCCC(CCC)C(=O)O [Valproic acid] | 1.11 ± 0.14 |
| CCN(CC)CCOC(=O)C1(C2CCCCC2)CCCCC1 [Dicyclomine hydrochloride] | 1.16 ± 0.077 |

| Structure (SMILES) | pronephric angle neck segment |
| --- | --- |
| CC1(C)NC(=O)N(c2ccc([N+](=O)[O-])c(C(F)(F)F)c2)C1=O [Nilutamide] | 0.945 ± 0.013 |
| CCOC(=O)[C@@](C)(N)Cc1ccc(O)c(O)c1 [Methyldopate hydrochloride] | 1.014 ± 0.0011 |
| O=C1C(O)=C([C@H]2CC[C@H](c3ccc(Cl)cc3)CC2)C(=O)c2ccccc21 [Atovaquone] | 0.959 ± 0.017 |
| CCCSc1ccc2[nH]c(NC(=O)OC)nc2c1 [Albendazole] | 1.97 ± 0.07 |
| Cc1ccc(N(CC2=NCCN2)c2cccc(O)c2)cc1 [Phentolamine hydrochloride] | 0.994 ± 0.018 |
| CCN(CC)CCOCCOC(=O)C1(c2ccccc2)CCCC1 [Carbetapentane citrate] | 1.06 ± 0.11 |
| O=C(NCCNCC(O)COc1ccc(O)cc1)N1CCOCC1 (stereo not given) [Xamoterol hemifumarate] | 0.98 ± 0.045 |
| C[N+]1(CCCCC[N+]2(C)CCCC2)CCCC1 [Pentolinium bitartrate] | 1.05 ± 0.052 |
| CCCc1nc2c(C)cc(-c3nc4ccccc4n3C)cc2n1Cc1ccc(-c2ccccc2C(=O)O)cc1 [Telmisartan] | 1.16 ± 0.046 |
| C[C@H](CCC(=O)O)[C@H]1CC[C@H]2[C@@H]3C(=O)C[C@@H]4CC(=O)CC[C@]4(C)[C@H]3CC(=O)[C@]12C [Dehydrocholic acid] | 0.984 ± 0.029 |
| O=C(O)CCNC(=O)c1ccc(/N=N/c2ccc(O)c(C(=O)O)c2)cc1 [Balsalazide Sodium] | 1.08 ± 0.012 |
| Nc1ccc(S(=O)(=O)Nc2ccc(Cl)nn2)cc1 [Sulfachloropyridazine] | 1.017 ± 0.0048 |
| CC(C)NC(=N)NC(=N)Nc1ccc(Cl)cc1 [Proguanil hydrochloride] | 1.02 ± 0.054 |
| O=C1CC[C@@H](C(=O)N2CSC[C@H]2C(=O)O)N1 [Pidotimod] | 1.003 ± 0.0016 |
| NC1CCN(c2nc3c(cc2F)c(=O)c(C(=O)O)cn3-c2ccc(F)cc2F)C1 (stereo not given) [Tosufloxacin hydrochloride] | 1.038 ± 0.0028 |
| CC(C)NCC(O)COc1ccc(CCOCC2CC2)cc1 (stereo not given) [Betaxolol hydrochloride] | 0.987 ± 0.025 |
| O=C1CCC(N2C(=O)c3ccccc3C2=O)C(=O)N1 (stereo not given) [Thalidomide] | 0.748 ± 0.037 |
| O=c1[nH]c(=O)n([C@H]2C[C@H](O)[C@@H](CO)O2)cc1I [Idoxuridine] | 1.05 ± 0.073 |
| CNC(C)CCC=C(C)C (stereo not given) [Isometheptene mucate] | 0.977 ± 0.024 |
| O=C(O)c1cc(-c2ccc(F)cc2F)ccc1O [Diflunisal] | 1.69 ± 0.17 |
